Measurements taken from PubChem BioAssay AID2685 (National Center for Advancing Translational Sciences (NCATS), 2010).
About 2,100 (0.66%) of roughly 320,000 compounds were called active. Not shown: some 53% with an inconclusive outcome. Calls come from the whole dose curve; as a rule, active = well fitted inhibition curve with a large enough effect in the signal ratio, with a control signal flat (not every such curve was filed as active); inconclusive = small, poorly fitted or top-dose-only effect, or effect the other way, or a change in a side signal; inactive = flat fitted curve, though single readings scatter; the % refers to the signal ratio. This excerpt belongs to a sample that is enriched for actives.

experiment: qHTS Assay for Lipid Storage Modulators in Drosophila S3 Cells; settings: BODIPY lipid droplet fluorescence, 18-24 h, cells fed with added oleic acid; cell number change: measured here: cell count max response; series mostly up to 46.1 µM; lipid storage change, negative = inhibition: at the top concentration;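 for cell number change: cells counted by Cell Tracker Red CMTPX staining in the red channel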; for lipid storage change, negative = inhibition: % is set by controls: 0 for no effect and ±100 for the full control effect
Method in brief: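 Laser-scanning cytometry quantifies lipid droplet accumulation (500–530 nm total intensity; droplet/cell object ratio) in oleic acid-fed (400 uM added) Drosophila S3 cells treated with a concentration series. 20 uM Triacsin C defined 100% inhibition.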
Potency is the fitted concentration of half-maximal effect.

Structure (SMILES) | lipid storage change, negative = inhibition | cell number change | Potency | outcome
CN(C)CCCN(Cc1cc2cc3c(cc2[nH]c1=O)OCCO3)C(=O)NC1CCCCC1 | -6.26% (inactive) | 0.0235% | – | –
CC(C)C[C@H](NC(=O)c1nc[nH]c1C(=O)N(C)Cc1ccccc1)C(=O)OC(C)(C)C | -12.5% (inactive) | -15.1% | – | –
COc1ccc2nc(/C=N/NC(=O)[C@H](CCSC)NC(=O)OC(C)(C)C)ccc2c1 | – | 13.4% | – | inactive
O=C1c2cc(Cl)ccc2OC2(CCNCC2)C12CC(c1ccccc1)=NO2 (stereo not drawn) | -6.62% (inactive) | 8.66% | – | –
Cc1nn(-c2ccccc2)c(=S)n1-c1ccccc1 | – | -7.47% | 32.6 µM (active) | –
CCCCCn1c(CN2CCN(Cc3ccccc3)CC2)nc2c1c(=O)[nH]c(=O)n2C | 13.4% (inactive) | -7.44% | – | –
CCn1c2ccccc2c2nc3cc(C(=O)O)ccc3nc21 | – | -24.2% | 0.58 µM (active) | –
Cn1c(C(=O)NCC2CCCO2)cc2c(=O)[nH]c3ccccc3c21 (stereo not drawn) | -0.25% (inactive) | 4.34% | – | –
CC(=O)c1ccc(Oc2cc(C(F)(F)F)cnc2C(N)=O)cc1 | 6.16% (inactive) | 26.2% | – | –
COc1ccccc1CNS(=O)(=O)c1ccc2c(c1)CC(C)N2C(=O)C1CCC1 (stereo not drawn) | – | -14.7% | 5.17 µM (active) | –
Cc1cc(C(=O)N/N=C/c2cccn2C)no1 | 3.68% (inactive) | 6.61% | – | –
Cc1ccc2nsnc2c1NC(=O)c1cccc([N+](=O)[O-])c1 | 19.5% (inactive) | 3.04% | – | –
O=C1CC(C(=O)Nc2ccc(C(=O)O)cc2)C(c2ccccc2)O1 (stereo not drawn) | -2.1% (inactive) | -9.22% | – | –
COCCn1c(SCC(=O)Nc2ccc3c(c2)OCCO3)nnc1C(C)C | – | 15.8% | – | inactive
CN(C)S(=O)(=O)c1cccc(NC(=S)N2CCc3ccccc32)c1 | – | – | – | inactive
Cc1nc2ccc(NC(=S)NC(C)C)cc2nc1C | 7.57% (inactive) | -1.16% | – | –
CC(=O)c1ccc(S(=O)(=O)N2CCN(CC(=O)Nc3ccc(Cl)c([N+](=O)[O-])c3)CC2)cc1 | – | -15.2% | 29.1 µM (active) | –
COc1ccc2[nH]cc(CCNC(=O)Cc3ccc(F)cc3)c2c1 | 20.2% (inactive) | – | – | –
Cc1c(NC(=O)c2n[nH]c(=O)c3ccccc23)c(=O)n(-c2ccccc2)n1C | -4.65% (inactive) | 5.44% | – | –
CC(C)(C)N(Cc1ccccc1)C(=O)COC(=O)c1ccc(Br)o1 | 15.1% (inactive) | -7.45% | – | –
Cn1c(OCc2ccc3c(c2)OCO3)nc2c1c(=O)n(Cc1ccc(Cl)c(Cl)c1)c(=O)n2C | -1.56% (inactive) | 10.2% | – | –
COc1ccccc1NC(=O)C1=C(C)Nc2nc(-c3ccccc3)nn2C1c1ccccn1 (stereo not drawn) | – | – | – | inactive
Cc1ccc(CN2CCN(/N=C/c3sccc3C)CC2)c(C)c1 | 20.6% (inactive) | -17.1% | – | –
CCSc1nnc([C@@H]2CCCN2C(=O)OC(C)(C)C)o1 | – | 6.53% | 23.1 µM (active) | –

Structure (SMILES) | lipid storage change, negative = inhibition | cell number change | Potency | outcome
COc1ccc(NC(=O)COc2ccc3c(c2)CCC3)cc1 | – | – | 8.2 µM (active) | –
O=c1oc(-c2cccs2)nc2ccccc12 | -17.8% (inactive) | 0.728% | – | –
COc1ccc(/C=C2/Sc3ccc(C(=O)N4CCc5ccccc5C4)cc3NC2=O)cc1 | 13.9% (inactive) | 0.0626% | – | –
Cc1cccn2c(=O)c3cc(C(N)=S)c(=N)n(CCCN4CCOCC4)c3nc12 | 11% (inactive) | – | – | –
CCn1c(SCc2nc3sc(C(=O)O)c(C)c3c(=O)[nH]2)nc2ccccc21 | – | – | 20.6 µM (active) | –
Cc1cc(C)nc(CCNC(=O)C2CCC(=O)N(Cc3ccccc3F)C2)n1 (stereo not drawn) | 17.5% (inactive) | 14.5% | – | –
O=c1cc(N2CCCCCC2)[nH]c(=O)n1-c1ccc(Cl)cc1 | -7.58% (inactive) | -2.94% | – | –
CS(=O)(=O)N(CC(=O)Nc1cccc([N+](=O)[O-])c1)c1cccc(F)c1 | 26% (inactive) | -2.63% | – | –
CC(C)(C)C(=O)N1CCN(c2ccc(NC(=O)c3ccc4c(c3)OCCO4)cc2)CC1 | – | -3.48% | 16.4 µM (active) | –
CCOC(=O)C1CCCN(CCC(C)c2ccccc2)C1 (stereo not drawn) | 13.5% (inactive) | 2.31% | – | –
CCOC(=O)C1CCN(CC(=O)Nc2c(C(=O)OC)n(C)c3cccc(C)c23)CC1 | 19% (inactive) | -3.82% | – | –
COc1ccccc1NC(=O)/C(C#N)=C/c1ccncc1 | – | -3.78% | 1.16 µM (active) | –
O=C(Nc1ccccc1)c1cccnc1NCCc1ccccc1 | -0.163% (inactive) | -3.52% | – | –
Cc1cccc(NC(=O)Nc2ccccc2)n1 | -0.183% (inactive) | -19.9% | – | –
COc1ccc(C(NC(=O)C(C)(C)C)NC(=O)C(C)(C)C)cc1 | 1.97% (inactive) | -2.15% | – | –
O=C(CC1Sc2ccccc2NC1=O)NCc1ccccc1 (stereo not drawn) | 9.46% (inactive) | 0.893% | – | –
CC(C)CN1CCN(Cc2cccn2-c2ccc(Cl)cn2)CC1CCO (stereo not drawn) | 5.56% (inactive) | 10.5% | – | –
CC(C)CC(=O)N1CCN(Cc2ccc(Cl)cc2)CC1 | – | 1.4% | – | inactive
CCCS(=O)(=O)N1CCN(CCCc2ccccc2)CC1 | 9.48% (inactive) | 6.21% | – | –
O=C(OCCCN=C1NS(=O)(=O)c2ccccc21)c1ccc(F)cc1 | 19.4% (inactive) | -17.4% | – | –
O=C(Nc1ccccc1N1CCN(C(=O)c2ccccc2)CC1)c1cccc(Cl)c1 | – | -6.81% | – | inactive
CN1CCCC(OC(=O)c2cc(Cl)cc(Cl)c2)C1 (stereo not drawn) | 6.18% (inactive) | -19.2% | – | –
CCOC(=O)C1(Cc2cccc(OC)c2)CCN(Cc2cc(OC)ccc2OC)CC1 | -8.02% (inactive) | -22.3% | – | –
